The results in this text go back to PubChem BioAssay (NCI).

Compounds without any hit were thinned out: in the full panel of roughly 79,000, 15% have a hit. Values without a mark were called inactive. Activity calls are given as the source filed them. Cut-off read from the data, not from the text of the source: active = growth inhibition above about 70%; inactive = the rest.

Test [1] in a line: NCI Yeast Anticancer Drug Screen. Data for the rad50 strain (AID 155).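 Note: 0% = growth of vehicle-only cultures of the same strain.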 Conditions: S. cerevisiae rad50 strain growth inhibition, hits give high values. In short, it runs like this: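 Inhibition values express reduced yeast growth in compound-treated cultures relative to vehicle-treated controls.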
Test [2] can be described thus: NCI Yeast Anticancer Drug Screen. Data for the mec2-1 strain (AID 157). Conditions: S. cerevisiae mec2-1 strain, hits give high values. In short, it runs like this: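 Readout is yeast growth inhibition, normalised to vehicle-treated controls, in the mec2-1 strain exposed to compound.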
Test [3] in a line: NCI Yeast Anticancer Drug Screen. Data for the sgs1 mgt1 strain (AID 161).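 Note: 0% = growth of cultures given vehicle only.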 The note with it: S. cerevisiae sgs1 mgt1 strain, hits give high values. In short, it runs like this:
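Growth of a repair-deficient yeast mutant was monitored after compound treatment and expressed as inhibition relative to vehicle-treated cultures.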

A short description of test [4]: NCI Yeast Anticancer Drug Screen. Data for the cln2 rad14 strain (AID 165).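 Note: 0% = growth equal to vehicle treated cultures.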 The note with it: S. cerevisiae cln2 rad14 strain, hits give high values. The essentials:
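Relative to vehicle controls, growth inhibition of compound-treated cln2 rad14 yeast was recorded.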

The nature of test [5]: NCI Yeast Anticancer Drug Screen. Data for the bub3 strain (AID 167). The note with it: S. cerevisiae bub3 mutant strain, hits give high values. In short, it runs like this:
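Steps: expose the mutant yeast strain to compound; grow alongside vehicle-treated cultures; measure growth; express inhibition against the vehicle cultures.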

A short description of test [6]: NCI Yeast Anticancer Drug Screen. Data for the mlh1 rad18 strain (AID 175). The note with it: S. cerevisiae mlh1 rad18 strain growth inhibition, hits give high values. The essentials: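 Test agents were incubated with a yeast strain of defined genotype (DNA damage repair defect). Inhibition of growth was derived by comparison with vehicle-exposed cultures.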
Setting [7] is: at 5.0 µM (retest, dose inferred, filed as 0.5).
Where [8] appears, read: at 50.0 µM (retest, dose inferred, filed as 5.0).

Regarding `COC1CC(OC(=O)c2ccccc2)C2OC(c3ccccc3)OCC2O1` (configuration not stated), the growth inhibition is 3% in test [1] (setting [7]); 26% in test [1] (setting [8]); 42.5% in test [1] (at 50.0 µM); 2% in test [2] (setting [7]); 18% in test [2] (setting [8]); 8.35% in test [2] (at 50.0 µM). For the same compound, the growth inhibition was 1% in test [3] (setting [7]); 44% in test [3] (setting [8]); 63.3% in test [3] (at 50.0 µM); 7% in test [4] (setting [7]); 39% in test [4] (setting [8]); -3.35% in test [4] (at 50.0 µM). In addition, the growth inhibition was 24% in test [5] (setting [7]); 80% (active) in test [5] (setting [8]); 15.2% in test [5] (at 50.0 µM); 6% in test [6] (setting [7]); 36% in test [6] (setting [8]); 6.15% in test [6] (at 50.0 µM).
On to `CC(c1ccccc1)n1c2ccccc2c2c(N)ncnc21` (configuration not stated), for which the growth inhibition in test [1] (setting [7]) is 6%; in test [1] (setting [8]) it was 100% (active); in test [1] (at 50.0 µM), 78.4% (active); in test [2] (setting [7]), -11%; in test [2] (setting [8]) it was 100% (active); in test [2] (at 50.0 µM), 86.8% (active). For the same compound, the growth inhibition is 23% in test [3] (setting [7]); 100% (active) in test [3] (setting [8]); 89.5% (active) in test [3] (at 50.0 µM); -4% in test [4] (setting [7]); 100% (active) in test [4] (setting [8]); 90.8% (active) in test [4] (at 50.0 µM). Also, the growth inhibition was 13% in test [5] (setting [7]); 100% (active) in test [5] (setting [8]); 90.3% (active) in test [5] (at 50.0 µM); 32% in test [6] (setting [7]); 99% (active) in test [6] (setting [8]); 91.9% (active) in test [6] (at 50.0 µM).
Turning to `c1ccc(-n2c3ccccc3c3ccccc32)cc1`, the growth inhibition is 4% in test [1] (setting [7]); 11% in test [1] (setting [8]); 86.7% (active) in test [1] (at 50.0 µM); 4% in test [2] (setting [7]); 3% in test [2] (setting [8]); 82.2% (active) in test [2] (at 50.0 µM). The growth inhibition in test [3] (setting [7]) is 1%; in test [3] (setting [8]), 9%; in test [3] (at 50.0 µM), 88.2% (active); in test [4] (setting [7]) it was 1%; in test [4] (setting [8]), -12%; in test [4] (at 50.0 µM), 37.9%. The growth inhibition was 5% in test [5] (setting [7]); 21% in test [5] (setting [8]); 88.2% (active) in test [5] (at 50.0 µM); -1% in test [6] (setting [7]); 11% in test [6] (setting [8]); 84.5% (active) in test [6] (at 50.0 µM).
`CCOc1ccc(/C=N\NC(=O)c2ccco2)cc1OCC`: the growth inhibition in test [1] (setting [7]) is -6%; in test [1] (setting [8]) it was 4%; in test [1] (at 50.0 µM), 59.8%; in test [2] (setting [7]), -3%; in test [2] (setting [8]) it was -2%; in test [2] (at 50.0 µM), 94% (active). The growth inhibition in test [3] (setting [7]) was -3%; in test [3] (setting [8]), 11%; in test [3] (at 50.0 µM) it was 47.7%; in test [4] (setting [7]) it was -23%; in test [4] (setting [8]) it was -22%; in test [4] (at 50.0 µM), 67%. Besides, the growth inhibition was -11% in test [5] (setting [7]); -22% in test [5] (setting [8]); 92.6% (active) in test [5] (at 50.0 µM); -2% in test [6] (setting [7]); -12% in test [6] (setting [8]); 44.6% in test [6] (at 50.0 µM).
For `COc1cccc2c1C(=O)c1c(O)c3c(c(O)c1C2=O)CC(O)(C(C)=O)CC3OC1CC(N/C(C)=C/C(C)=O)C(O)C(C)O1` (configuration not stated), the growth inhibition in test [1] (setting [7]) was 91% (active); in test [1] (setting [8]), 95% (active); in test [1] (at 50.0 µM) it was 88.5% (active); in test [2] (setting [7]), 65%; in test [2] (setting [8]) it was 98% (active); in test [2] (at 50.0 µM) it was 90% (active). For the same compound, the growth inhibition in test [3] (setting [7]) is 45%; in test [3] (setting [8]), 98% (active); in test [3] (at 50.0 µM) it was 88.9% (active); in test [4] (setting [7]), 60%; in test [4] (setting [8]), 98% (active); in test [4] (at 50.0 µM), 88.4% (active). In addition, the growth inhibition in test [5] (setting [7]) is 69%; in test [5] (setting [8]), 98% (active); in test [5] (at 50.0 µM) it was 85.8% (active); in test [6] (setting [7]), 79% (active); in test [6] (setting [8]), 97% (active); in test [6] (at 50.0 µM), 88.4% (active).
`COC(=Nc1ccccc1)SSC(C)C`: the growth inhibition in test [1] (setting [7]) is 23%; in test [1] (setting [8]) it was 77% (active); in test [1] (at 50.0 µM), 84.5% (active); in test [2] (setting [7]), 19%; in test [2] (setting [8]) it was 57%; in test [2] (at 50.0 µM) it was 86.8% (active). In addition, the growth inhibition in test [3] (setting [7]) is 38%; in test [3] (setting [8]) it was 87% (active); in test [3] (at 50.0 µM), 81.6% (active); in test [4] (setting [7]) it was 38%; in test [4] (setting [8]), 66%; in test [4] (at 50.0 µM) it was 46.4%. The growth inhibition in test [5] (setting [7]) is 46%; in test [5] (setting [8]) it was 92% (active); in test [5] (at 50.0 µM), 86.2% (active); in test [6] (setting [7]) it was 21%; in test [6] (setting [8]), 64%; in test [6] (at 50.0 µM) it was 85.5% (active).
As for `CC(=O)NC1CCCCC1c1ccc(C2CCCCC2NC(C)=O)cc1` (configuration not stated), the growth inhibition is -8% in test [1] (setting [7]); 3% in test [1] (setting [8]); -11.9% in test [1] (at 50.0 µM); -8% in test [2] (setting [7]); 9% in test [2] (setting [8]); -9.3% in test [2] (at 50.0 µM). Also, the growth inhibition in test [3] (setting [7]) is -4%; in test [3] (setting [8]) it was 19%; in test [3] (at 50.0 µM), 5.3%; in test [4] (setting [7]), -69%; in test [4] (setting [8]), -6%; in test [4] (at 50.0 µM), 66.8%. Also, the growth inhibition is -4% in test [5] (setting [7]); 1% in test [5] (setting [8]); -2.45% in test [5] (at 50.0 µM); 3% in test [6] (setting [7]); 3% in test [6] (setting [8]); 1.9% in test [6] (at 50.0 µM).
On to `O=C1/C(=C\c2ccc([N+](=O)[O-])o2)Oc2cc(O)ccc21`, for which the growth inhibition is 97% (active) in test [1] (setting [7]); 96% (active) in test [1] (setting [8]); 95.2% (active) in test [1] (at 50.0 µM); 97% (active) in test [2] (setting [7]); 97% (active) in test [2] (setting [8]); 91.8% (active) in test [2] (at 50.0 µM). The growth inhibition in test [3] (setting [7]) is 96% (active); in test [3] (setting [8]) it was 96% (active); in test [3] (at 50.0 µM) it was 95.7% (active); in test [4] (setting [7]), 98% (active); in test [4] (setting [8]) it was 98% (active); in test [4] (at 50.0 µM) it was 93.6% (active). Also, the growth inhibition in test [5] (setting [7]) was 75% (active); in test [5] (setting [8]) it was 90% (active); in test [5] (at 50.0 µM) it was 41.5%; in test [6] (setting [7]), 97% (active); in test [6] (setting [8]) it was 98% (active); in test [6] (at 50.0 µM) it was 95.7% (active).
In the case of `CC1=C/C(=C\C=C2/N(C)c3c(C)cccc3C2(C)C)C(=O)c2ncccc21`, the growth inhibition was 28% in test [1] (setting [7]); 98% (active) in test [1] (setting [8]); 94.2% (active) in test [1] (at 50.0 µM); 28% in test [2] (setting [7]); 99% (active) in test [2] (setting [8]); 29.7% in test [2] (at 50.0 µM). The growth inhibition in test [3] (setting [7]) was 19%; in test [3] (setting [8]) it was 98% (active); in test [3] (at 50.0 µM) it was 70.8% (active); in test [4] (setting [7]), 9%; in test [4] (setting [8]), 98% (active); in test [4] (at 50.0 µM), 24.6%. For the same compound, the growth inhibition in test [5] (setting [7]) is 49%; in test [5] (setting [8]), 98% (active); in test [5] (at 50.0 µM), 64.6%; in test [6] (setting [7]), 45%; in test [6] (setting [8]), 98% (active); in test [6] (at 50.0 µM), 63.2%.
